Here are results for 38 compounds from PubChem BioAssay (EPA / NIEHS).

Results filed as inconclusive are left out. The source made the active and inactive calls. Rule for the calls: active = hit-call score of the fitted dose curve at least 0.9, where 1 is the maximum; inconclusive = response in the unintended direction; inactive = score below 0.9. Where a SMILES comes first, the peptide text is derived from it. Bridges are numbered along the chain shown (N, C = ends).

Chain of Cellular tumor antigen p53 (Homo sapiens) (P04637 whole entry, looked up): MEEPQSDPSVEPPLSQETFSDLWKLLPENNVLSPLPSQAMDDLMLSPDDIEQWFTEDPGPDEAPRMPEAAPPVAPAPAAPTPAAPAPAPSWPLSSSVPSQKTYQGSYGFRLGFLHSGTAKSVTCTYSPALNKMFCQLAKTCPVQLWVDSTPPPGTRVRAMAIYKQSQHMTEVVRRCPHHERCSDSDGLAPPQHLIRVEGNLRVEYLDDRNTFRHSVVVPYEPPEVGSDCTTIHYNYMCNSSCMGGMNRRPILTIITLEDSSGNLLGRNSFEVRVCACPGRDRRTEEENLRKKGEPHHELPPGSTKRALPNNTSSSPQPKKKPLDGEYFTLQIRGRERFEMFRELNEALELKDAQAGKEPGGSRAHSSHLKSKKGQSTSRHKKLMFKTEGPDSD

System in the first assay: not listed separately
The experiment in a line: TOX21_p53_BLA_p3_viability: Viability Assessment in the Tox21 HCT-116 p53 Agonism Beta-lactamase Assay, Phase 3 (AID 2283593).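 Note: cells exposed to compound for 16 h before reading.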 The procedure, abridged: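 Cellular ATP was quantified by CellTiter-Glo luminescence, read after 30 min at room temperature. Beforehand, HCT116 cells (4000/well) received compound 5 h post-seeding, 217-fold diluted from DMSO, then incubated 16 h at 37C.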
Consider `CC(O)CCCCn1c(=O)c2c(ncn2C)n(C)c1=O` (stereo unspecified), for which the result was inactive.

As for `CC(=O)c1ccc(C(C)=O)cc1`, the outcome was inactive.

Regarding `CCCCNC(=O)NCCCC`, the outcome was inactive.

With `CN(C)C(=O)Oc1ccc[n+](C)c1`, the compound was classed as inactive.

Turning to `Cc1ccccc1C(=O)Nc1ccc(C(=O)N2CCCC(O)c3cc(Cl)ccc32)c(C)c1` (stereo unspecified), the compound was classed as inactive.

For the compound `BrC(Br)C(Br)Br`, the call was inactive.

With `CCNS(=O)(=O)c1ccc(C)cc1`, the compound was classed as inactive.

For the compound `CN[C@@H]1[C@@H](O)[C@@H](O[C@@H]2[C@@H](O)[C@H](O[C@H]3O[C@H](CN)[C@@H](O)[C@H](O)[C@H]3O)[C@@H](N)C[C@H]2NC(=O)C(O)CN)OC[C@]1(C)O` (stereo partly specified), the outcome was inactive.

On to `O[C@@H]1CO[C@H]2[C@@H]1OC[C@@H]2O`, for which the AC50 (in general, the concentration at which the activity in the assay is half-maximal) was 43.1 µM (active).

On to `O=C(O)c1ccc(NC(=O)[C@H](Cc2ccc(O)cc2)NC(=O)c2ccccc2)cc1`, for which the compound was classed as inactive.

In the case of `C[C@H]1O[C@H](O[C@H]2[C@H](O)[C@@H](O)[C@@H](O[C@H]3[C@H](O)[C@@H](O)[C@H](O)O[C@@H]3CO)O[C@@H]2CO)[C@H](O)[C@@H](O)[C@@H]1N[C@H]1C=C(CO)[C@@H](O)[C@H](O)[C@H]1O`, the result was inactive.

With `Cc1ccc(N)nc1`, the compound was classed as inactive.

Regarding `CC#N`, the compound was classed as inactive.

Regarding `CCOC(=O)[C@H](CCc1ccccc1)N[C@@H](C)C(=O)N1Cc2cc(OC)c(OC)cc2C[C@H]1C(=O)O`, the compound was classed as inactive.

For `NCCCC(O)(P(=O)(O)O)P(=O)(O)O`, the compound was classed as inactive.

`Cn1cnc2ncnc(N)c21`: the outcome was inactive.

For `N[C@@H](CSCCCO)C(=O)O`, the result was inactive.

As for `COc1cc2c(cc1OC)C(C(C(=O)N(CCc1ccc(OC)c(OC)c1OC)CCc1ccc(OC)c(OC)c1OC)c1ccccc1)=NCC2` (stereo unspecified), the result was inactive.

Take `C[C@](N)(Cc1ccc(O)cc1)C(=O)O`: the outcome was inactive.

For the compound `Cc1cc([N+](=O)[O-])ccc1N`, the result was inactive.

Consider `CCCCOc1ccc(OCCCN2CCOCC2)cc1`, for which the call was inactive.

As to `CC1(C)OC[C@@H](COC(=O)CCc2ccc(OC[C@@H](O)CNCCNC(=O)N3CCOCC3)cc2)O1`, the compound was classed as inactive.

`N[C@H]1CN(c2c(F)cc3c(=O)c(C(=O)O)cn(C4C[C@H]4F)c3c2Cl)CC12CC2` (stereo partly specified): the compound was classed as inactive.

`CC1=C(/C=C/C(C)=C/C=C/C(C)=C/C=C/C=C(C)/C=C/C=C(C)/C=C/C2=C(C)C(=O)CCC2(C)C)C(C)(C)CCC1=O`: the outcome was inactive.

Take `NCCCC[C@H](NC(=O)[C@@H]1CCCN1C(=O)[C@@H]1CSSC[C@H](NC(=O)CNC(=O)CNC(=O)CN)C(=O)N[C@@H](Cc2ccc(O)cc2)C(=O)N[C@@H](Cc2ccccc2)C(=O)N[C@@H](CCC(N)=O)C(=O)N[C@@H](CC(N)=O)C(=O)N1)C(=O)NCC(N)=O` (H-GGGCYFQNCPKG-NH2; disulfide 4-9): the result was inactive.

In the case of `CN(C)CCCNCCCN`, the result was inactive.

As to `C=C1C(=O)O[C@H]2[C@H]1CC/C(C)=C/CC[C@@]1(C)O[C@@H]21`, the outcome was inactive.

On to `O=C(Cn1c(=O)sc2ccc(Cl)cc21)N1CCN(CCO)CC1`, for which the outcome was inactive.

For `O=S(=O)(O)c1cccc(S(=O)(=O)O)c1`, the compound was classed as inactive.

Turning to `O=c1oc2c(O)c(O)cc3c(=O)oc4c(O)c(O)cc1c4c23`, the result was inactive.

For the compound `O=C(O)c1cc(C(=O)O)cc(C(=O)O)c1`, the result was inactive.

`CC1CCCCN1CCCOC(=O)c1ccccc1` (stereo unspecified): the result was inactive.

For the compound `O=P(O)(O)OP(=O)(O)OP(=O)(O)O`, the outcome was inactive.

For `NCc1ccc(S(N)(=O)=O)cc1`, the outcome was inactive.

On to `CC(=O)c1cnccn1`, for which the result was inactive.

Turning to `Cc1ccc(S(=O)(=O)NC(=O)NC2CCCC2)cc1`, the outcome was inactive.

Regarding `COc1cc(Cl)ccc1Cl`, the compound was classed as inactive.

Consider `CO[C@H]1O[C@@H]2O[C@@]3(C)CC[C@H]4[C@H](C)CC[C@@H]([C@H]1C)[C@@]24OO3`, for which the outcome was inactive.

A further assay addresses Cellular tumor antigen p53 (Homo sapiens) (UniProt P04637). Kind of assay: TOX21_p53_BLA_p3_ratio: Tox21 HCT-116 p53 Agonism Beta-lactamase Assay, Ratio, Phase 3 (AID 2283596). The procedure, abridged:
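HCT116 p53-bla cells (4000/well) given compound in DMSO (217-fold dilution) after 5 h, incubated 16 h at 37C. CCF4-AM substrate 2 h at room temperature; 460/530 nm emission ratio, gain fitted against DMSO.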
With `CC(O)CCCCn1c(=O)c2c(ncn2C)n(C)c1=O` (stereo unspecified), the result was inactive.

In the case of `CC(=O)c1ccc(C(C)=O)cc1`, the result was inactive.

Turning to `CCCCNC(=O)NCCCC`, the result was inactive.

For the compound `CN(C)C(=O)Oc1ccc[n+](C)c1`, the result was inactive.

For the compound `Cc1ccccc1C(=O)Nc1ccc(C(=O)N2CCCC(O)c3cc(Cl)ccc32)c(C)c1` (stereo unspecified), the result was inactive.

In the case of `BrC(Br)C(Br)Br`, the outcome was inactive.

Take `CCNS(=O)(=O)c1ccc(C)cc1`: the outcome was inactive.

For `CN[C@@H]1[C@@H](O)[C@@H](O[C@@H]2[C@@H](O)[C@H](O[C@H]3O[C@H](CN)[C@@H](O)[C@H](O)[C@H]3O)[C@@H](N)C[C@H]2NC(=O)C(O)CN)OC[C@]1(C)O` (stereo partly specified), the outcome was inactive.

In the case of `O[C@@H]1CO[C@H]2[C@@H]1OC[C@@H]2O`, the outcome was inactive.

For `O=C(O)c1ccc(NC(=O)[C@H](Cc2ccc(O)cc2)NC(=O)c2ccccc2)cc1`, the outcome was inactive.

`C[C@H]1O[C@H](O[C@H]2[C@H](O)[C@@H](O)[C@@H](O[C@H]3[C@H](O)[C@@H](O)[C@H](O)O[C@@H]3CO)O[C@@H]2CO)[C@H](O)[C@@H](O)[C@@H]1N[C@H]1C=C(CO)[C@@H](O)[C@H](O)[C@H]1O`: the result was inactive.

`Cc1ccc(N)nc1`: the result was inactive.

As to `CC#N`, the outcome was inactive.

Regarding `CCOC(=O)[C@H](CCc1ccccc1)N[C@@H](C)C(=O)N1Cc2cc(OC)c(OC)cc2C[C@H]1C(=O)O`, the outcome was inactive.

Consider `NCCCC(O)(P(=O)(O)O)P(=O)(O)O`, for which the outcome was inactive.

Take `Cn1cnc2ncnc(N)c21`: the outcome was inactive.

Take `N[C@@H](CSCCCO)C(=O)O`: the result was inactive.

For `COc1cc2c(cc1OC)C(C(C(=O)N(CCc1ccc(OC)c(OC)c1OC)CCc1ccc(OC)c(OC)c1OC)c1ccccc1)=NCC2` (stereo unspecified), the outcome was inactive.

`C[C@](N)(Cc1ccc(O)cc1)C(=O)O`: the outcome was inactive.

On to `Cc1cc([N+](=O)[O-])ccc1N`, for which the outcome was inactive.

Turning to `CCCCOc1ccc(OCCCN2CCOCC2)cc1`, the outcome was inactive.

Consider `CC1(C)OC[C@@H](COC(=O)CCc2ccc(OC[C@@H](O)CNCCNC(=O)N3CCOCC3)cc2)O1`, for which the outcome was inactive.

For `N[C@H]1CN(c2c(F)cc3c(=O)c(C(=O)O)cn(C4C[C@H]4F)c3c2Cl)CC12CC2` (stereo partly specified), the result was inactive.

As to `CC1=C(/C=C/C(C)=C/C=C/C(C)=C/C=C/C=C(C)/C=C/C=C(C)/C=C/C2=C(C)C(=O)CCC2(C)C)C(C)(C)CCC1=O`, the result was inactive.

As to `NCCCC[C@H](NC(=O)[C@@H]1CCCN1C(=O)[C@@H]1CSSC[C@H](NC(=O)CNC(=O)CNC(=O)CN)C(=O)N[C@@H](Cc2ccc(O)cc2)C(=O)N[C@@H](Cc2ccccc2)C(=O)N[C@@H](CCC(N)=O)C(=O)N[C@@H](CC(N)=O)C(=O)N1)C(=O)NCC(N)=O` (H-GGGCYFQNCPKG-NH2; disulfide 4-9), the outcome was inactive.

For the compound `CN(C)CCCNCCCN`, the result was inactive.

For the compound `C=C1C(=O)O[C@H]2[C@H]1CC/C(C)=C/CC[C@@]1(C)O[C@@H]21`, the AC50 was 34.3 µM (active).

Take `O=C(Cn1c(=O)sc2ccc(Cl)cc21)N1CCN(CCO)CC1`: the outcome was inactive.

For `O=S(=O)(O)c1cccc(S(=O)(=O)O)c1`, the result was inactive.

Take `O=c1oc2c(O)c(O)cc3c(=O)oc4c(O)c(O)cc1c4c23`: the result was inactive.

As for `O=C(O)c1cc(C(=O)O)cc(C(=O)O)c1`, the outcome was inactive.

Regarding `CC1CCCCN1CCCOC(=O)c1ccccc1` (stereo unspecified), the outcome was inactive.

Consider `O=P(O)(O)OP(=O)(O)OP(=O)(O)O`, for which the outcome was inactive.

With `NCc1ccc(S(N)(=O)=O)cc1`, the result was inactive.

For `CC(=O)c1cnccn1`, the result was inactive.

As to `Cc1ccc(S(=O)(=O)NC(=O)NC2CCCC2)cc1`, the outcome was inactive.

In the case of `COc1cc(Cl)ccc1Cl`, the result was inactive.

Take `CO[C@H]1O[C@@H]2O[C@@]3(C)CC[C@H]4[C@H](C)CC[C@@H]([C@H]1C)[C@@]24OO3`: the result was inactive.
